The values below come from PubChem BioAssay (EPA / NIEHS).

A short description of experiment [1]: VALA_TUBHUV_Antagonist_TubuleLength: VALA Sciences human Umbilical Vein Endothelial Tubule Formation (TUBHUV) Antagonism Assay (AID 2284325). A digest of the protocol:
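HUVEC–HDF co-culture (1:3) pre-grown 3 days with 10 ng/ml VEGF, then 3 days with compound plus VEGF. Fixed, nuclear and CD31 stained; total tubule length by imaging versus 0.1% DMSO; suramin 100 uM positive control.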

The nature of experiment [2]: VALA_MIGHUV1_ScratchOnly_WoundArea: VALA Sciences human Umbilical Vein Endothelial Cell Migration (MIGHUV) Assay, Area of Scratch Wound Inhibited Recovery (AID 2284336). A digest of the protocol:
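HUVEC monolayers (9000 cells/well) were scratched after 24 h, dosed within 30 min (six concentrations, triplicate, 0.1% DMSO), allowed 24 h recovery, then fixed. Hoechst-stained nuclei in the wound imaged; cytochalasin D as reference.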

Experiment [3] is described as follows: VALA_TUBHUV_Agonist_TubuleLength: VALA Sciences human Umbilical Vein Endothelial Tubule Formation (TUBHUV) Agonism Assay (AID 2284337). Put shortly:
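HUVEC co-cultured with fibroblasts (1:3) 3 days in 10 ng/ml VEGF, then 3 days with compound plus VEGF; 0.1 % DMSO neutral control. Fixed, nuclear and CD31 stained; tubule length by fluorescence imaging.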

Experiment [4] in a line: VALA_TUBIPS_Agonist_CellCount: Viability Assessment in the VALA Sciences human iPS-derived Endothelial Tubule Formation (TUBIPS) Agonism Assay (AID 2284338).
Experiment [5] deals with SRD5A2 (gene 6716). Nature of the experiment: CCTE_Deisenroth_5AR_NBTE_ratio: CCTE's 5alpha-reductase NanoBRET Target Engagement Assay - Ratio, Deisenroth Lab (AID 2284322; active = hit-call score of the fitted dose curve at least 0.9, where 1 is the maximum; inactive = score below 0.9). Particulars: actives raise or lower the signal. Put shortly:
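HEK293T transiently expressing SRD5A2-NanoLuc; cells exposed to chemical (8-point, 10 nM - 29.9 uM) for 5 h total, testosterone tracer added for final 2 h. NanoBRET acceptor/donor ratio (650/460 nm), bidirectional fit vs DMSO.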
(In general: In BRET a luciferase serves as donor, and the signal depends on an acceptor being close.)

Experiment [6] can be described thus: TAMU_PeakParms_SingleDonor1434_Asystole: Texas A&M University (TAMU) 1.5-hr Human Induced Pluripotent Stem Cell (iPSC)-derived Cardiomyocytes Calcium (Ca+2) Flux Assay for Cardiotoxicity: Asystole (quiescence of beating) (AID 2284328). A digest of the protocol: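 Average Ca2+-flux peak frequency (beats/s) was recorded in single-donor iPSC-derived cardiomyocytes after 90 min exposure (0.2–100 uM final, 0.5% DMSO). Asystole POD set as EC95 against DMSO, no preprocessing.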

A short description of experiment [7]: IUF_NPC1_cytotoxicity_72hr: Cytotoxicity Assessment at 72 hours in the Leibniz Research Institute for Environmental Medicine (IUF) Neural Progenitor Cell Proliferation Assay (NPC1) (AID 2284332).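 Note: rising LDH signal means more cytotoxicity.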 Put shortly:
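Spheres of primary human neural progenitors are plated one per well on day 0 in growth-factor medium and dosed at once. After three days at 37C, supernatant LDH is measured fluorimetrically via resazurin reduction.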

The test system of experiment [8] is SERPINA7 (gene 6906). The experiment in a line: CCTE_GLTED_hTBG: CCTE's human Thyroxine-binding Globulin (TBG) Inhibition Assay, Great Lakes Toxicology and Ecology Division (GLTED) Lab (AID 2284343).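 Note: active chemicals lower fluorescence versus DMSO baseline by displacing probe.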 A digest of the protocol:
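hTBG + test chem, 2 h; ANSA probe displacement; fluorescence readout ex380/em475; DMSO = neg ctrl/baseline; cell-free.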

A short description of experiment [9]: CCTE_Mundy_HCI_iCellGluta_NOG_NeuronCount: CCTE's Neurite Outgrowth Assay in iCellGluta cells for Neuron Count, Mundy Lab (AID 2284340).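 Note: cells fixed about 48 h after compound addition.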 Put shortly: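 Neuron count read by automated high-content imaging of Hoechst 33342 and betaIII-tubulin/Alexa Fluor-488 labelling in human iPSC glutamatergic neurons. Activity fitted relative to DMSO.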
Experiment [10] can be described thus: CCTE_Mundy_HCI_iCellGluta_NOG_NeuriteCount: CCTE's Neurite Outgrowth Assay in iCellGluta cells for Neurite Count, Mundy Lab (AID 2284342).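 Note: chemical exposure about 48 hours starting 2 hours after plating.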
Experiment [11] in a line: CCTE_Deisenroth_H295R-HTRF_384WELL_ESTRADIOL: CCTE's H295R-HTRF Assay Evaluation of Estradiol Concentration, Deisenroth Lab (AID 2284361; active = hit-call score of the fitted dose curve at least 0.9, where 1 is the maximum; inactive = score below 0.9). The note with it: actives raise or lower the signal. Put shortly:
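H295R cells exposed 48 h to chemicals at 0.001 - 100 uM final (nine points, triplicate); estradiol in conditioned medium measured by HTRF immunoassay, fitted bidirectionally versus DMSO. Viability by CellTiter-Glo on same plates.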

Experiment [12] in a line: CCTE_Deisenroth_H295R-HTRF_384WELL_TESTOSTERONE: CCTE's H295R-HTRF Assay Evaluation of Testosterone Concentration, Deisenroth Lab (AID 2284373; active = hit-call score of the fitted dose curve at least 0.9, where 1 is the maximum; inactive = score below 0.9). The note with it: actives raise or lower the signal. Put shortly:
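H295R cells were acclimated 24 h, then exposed 48 h to nine concentrations (0.001–100 uM final) in technical triplicate, n=5. Testosterone in conditioned medium was measured by HTRF (em 620/665 nm). Fitting was bidirectional versus DMSO; CellTiter-Glo viability ran on the same plates.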

Experiment [13] can be described thus: CCTE_Deisenroth_H295R-HTRF_384WELL_CTOX: Cytotoxicity Assessment in CCTE's H295R-HTRF Assay, Deisenroth Lab (AID 2284380). A digest of the protocol: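 H295R adrenocortical carcinoma cells plated 24 h, then exposed 48 h to nine-point series 0.001–100 uM final, triplicate, n=5. ATP measured by CellTiter-Glo 2.0 luminescence on same plates after medium collection; loss versus DMSO.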
For orientation: In TR-FRET formats the signal depends on donor and acceptor labels being close together.

The nature of experiment [14]: VALA_MIGHUV1_ScratchOnly_CellCount: Viability Assessment in the VALA Sciences human Umbilical Vein Endothelial Cell Migration (MIGHUV) Assay, Scratch Wound Inhibited Recovery (AID 2284327). Put shortly:
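HUVEC scratched after 24 h culture, chemical added within 30 min at 6 concentrations in triplicate (0.1% DMSO vehicle). After 24 h recovery, fixed cells were counted by Hoechst nuclear imaging in the wound area.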

The nature of experiment [15]: CCTE_Padilla_ZF_Score.General: CCTE's 144 Hour Post-fertilization zebrafish Assay Score for General Malformation, Padilla Lab (AID 2284411; active = hit-call score of the fitted dose curve at least 0.9, where 1 is the maximum; inactive = score below 0.9). A digest of the protocol:
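Wild-type zebrafish embryos were plated singly at 6-8 hpf in 10% Hanks' and exposed in sealed wells at 26C until rinsed on 5 dpf. At 6 dpf two blinded assessors scored mortality, hatching and malformations by stereomicroscopy; gain-of-signal versus DMSO.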

Results filed as inconclusive are left out. Active and inactive are the calls of the source. Rule for the calls, unless noted: active = hit-call score of the fitted dose curve at least 0.9, where 1 is the maximum; inconclusive = response in the unintended direction; inactive = score below 0.9.

As for `N[C@@H](Cc1cc(I)c(Oc2ccc(O)c(I)c2)c(I)c1)C(=O)O`, the molecule was called inactive in experiment [1], in experiment [2], in experiment [3] and in [4].

As for `O=C(O)c1ccccc1`, the outcome in experiment [5], in experiment [6] and in [7] was inactive.

As to `c1ccc2[nH]c(-c3cscn3)nc2c1`, the result in experiment [6] was inactive.

With `O=C(c1ccccc1)C1CCCCC1`, the AC50 (in general, the concentration giving half of the maximal activity seen) in experiment [8] was 50000 nM (active).

In the case of `CCCN(CCC)C(=O)SCC`, the molecule was classed as inactive in [7], in [9] and in [10].

For the molecule `COc1c(Cl)ccc(Cl)c1C(=O)O`, the AC50 in experiment [8] was 47700 nM (active).

For the molecule `COC(=O)CSc1cc(N=c2sc(=O)n3n2CCCC3)c(F)cc1Cl`, the concentration at half-maximal activity (AC50) in experiment [8] is 25900 nM (active).

Turning to `CCN(CC)C(=O)c1cccc(C)c1`, the outcome in [7], in [9] and in experiment [10] was inactive.

For the molecule `CSC(=O)c1cccc2nnsc12`, the molecule was classed as inactive in [7] and in experiment [10].

Consider `CC1(C)C(C=C(Cl)Cl)C1C(=O)OCc1cccc(Oc2ccccc2)c1` (stereo unspecified), for which the result in experiment [5] and in [6] was inactive.

Take `C=CCOC(Cn1ccnc1)c1ccc(Cl)cc1Cl` (stereo unspecified): the AC50 in experiment [11] is 447 nM (active); in experiment [12], 1870 nM (active); in experiment [13], 84600 nM (active).

`CCCN(CCC)c1c([N+](=O)[O-])cc(C(F)(F)F)c(N)c1[N+](=O)[O-]`: the AC50 in experiment [8] is 322 nM (active).

For the molecule `S=C(S)NCCNC(=S)S.[Mn+2].[S-]C([S-])=NCCN=C([S-])[S-].[Zn+2]`, the result in experiment [1], in experiment [14], in experiment [7], in [2], in experiment [4] and in experiment [9] was inactive. In experiment [10], the molecule was called inactive.

In the case of `CCC(C)OC(=O)N1CCCCC1CCO` (stereo unspecified), in experiment [15], the outcome was inactive.

With `CC(=O)[C@H]1CC[C@H]2[C@@H]3CCC4=CC(=O)CC[C@]4(C)[C@H]3CC[C@]12C`, the outcome in experiment [6] was inactive.

As for `CCCCOCCOCCOCc1cc2c(cc1CCC)OCO2`, the molecule was classed as inactive in experiment [11], in experiment [12] and in experiment [13].

`CCN(Cc1c(F)cccc1Cl)c1c([N+](=O)[O-])cc(C(F)(F)F)cc1[N+](=O)[O-]`: the AC50 in [8] is 620 nM (active).

As for `CC(=O)S[C@@H]1CC2=CC(=O)CC[C@]2(C)[C@H]2CC[C@@]3(C)[C@@H](CC[C@@]34CCC(=O)O4)[C@H]12`, the molecule was called inactive in experiment [11] and in experiment [13]. Moreover, the AC50 in experiment [12] was 1280 nM (active).
